# About 9,900 (2.8%) of roughly 350,000 compounds were called active. Another 15% or so got no clear call; they are omitted. The list comes from a sample in which actives are over-represented; it also holds similar structures and randomly drawn compounds. A number with no mark means an inactive call. Calls follow the shape of the dose curve; as a rule, active = well fitted activation curve with a large enough effect; inconclusive = small, poorly fitted or top-dose-only effect; inactive = no such curve, though single readings can be large or run the other way.
# Experiment: A quantitative high throughput screen for small molecules that induce DNA re-replication in MCF 10a normal breast cells. Also: nearly all actives have a fitted effect of over 50% in size. As to activity, positive = re-replication: % of control where 0% means no effect.
# Conditions: MCF 10A DNA re-replication, Hoechst nuclear intensity, 48 h; series mostly up to 46.1 µM; activity, positive = re-replication: at the top concentration
# Potency is read from the fitted curve at half-maximal effect.
SMILES,"activity, positive = re-replication",Potency
CCN1C(=O)NC(=O)C2(CCCC2)C1=O,1.74%,–
CN1CCCC(=C(c2cccs2)c2cccs2)C1,13.4%,–
N#CC1=C(N)Oc2c(c(=O)oc3ccccc23)C1c1ccccc1OC(=O)c1cccs1 (stereo unspecified),–,20.6 µM (active)
CNCC[C@H](Oc1ccc(C(F)(F)F)cc1)c1ccccc1,-31.5%,–
COC1=C[C@@H]2[C@@H]3Cc4ccc(OC)c(O)c4[C@]2(CCN3C)CC1=O,-6.99%,–
Cc1nc2ccccc2c(=O)n1-c1ccc(Cl)cc1Cl,7.11%,–
Cc1ncc(CC(=O)n2cc(C(=O)c3cc(Cl)ccc3O)cn2)s1,–,10 µM (active)
O=C(N/N=C/c1ccc([N+](=O)[O-])o1)c1cc([N+](=O)[O-])cc([N+](=O)[O-])c1O,-1.45%,–
CC1CNCCN1c1ccc(Cl)cc1 (stereo unspecified),2.88%,–
CCC(=O)OC(Cc1ccccc1)(c1ccccc1)C(C)CN(C)C (stereo unspecified),1.9%,–
Brc1cc(Br)c(Oc2cc(Br)c(Br)cc2Br)cc1Br,–,14.6 µM (active)
CCC1(c2ccccc2)C(=O)NC(=O)N(C)C1=O (stereo unspecified),-1.92%,–
C[C@]12CCC3C(CC[C@H]4[C@H](O)[C@H](O)CC[C@]34C)C1CCC2=O (stereo partly specified),-8.95%,–
CCOC(=O)C1(c2ccccc2)CCN(CC(O)c2ccc(NC(C)=O)cc2)CC1 (stereo unspecified),-0.895%,–
CC1CCCN1CCC(C(N)=O)(c1ccccc1)c1ccccc1 (stereo unspecified),–,inactive
Cc1cc2ccccn2c1C(C[N+](=O)[O-])c1c(F)cccc1Cl (stereo unspecified),–,3.26 µM (active)
COc1c(O)ccc2c1-c1c3c(cc4c1C(C2)N(C)CC4)OCO3 (stereo unspecified),2.18%,–
COC(=O)[C@@H]1C(OC(=O)c2ccccc2)CC2CCC1N2C (stereo partly specified),-11.5%,–

SMILES,"activity, positive = re-replication",Potency
COc1ccc2cc1Oc1ccc(cc1)C[C@H]1c3cc(c(OC)cc3CCN1C)Oc1c(O)c(OC)cc3c1[C@H](C2)N(C)CC3,–,20.6 µM (active)
Cc1cc(C)c2c(c1)NP(=S)(c1ccccc1)N2 (stereo unspecified),0.425%,–
C[C@@H]1C[C@@H]2O[C@H]2/C=C\C=C\C(=O)Cc2c(Cl)c(O)cc(O)c2C(=O)O1,–,9.2 µM (active)
CNC(C)[C@@H](O)c1ccccc1 (stereo partly specified),4.33%,–
O=c1c2ccccc2nc(-c2ccco2)n1-c1ccc(Br)cn1,28.7%,–
O=C1NC(=O)C(CCOc2ccccc2)(CCc2ccccc2)C(=O)N1,16.8%,–
c1cc2c(cc1C1OCC3C(c4ccc5c(c4)OCO5)OCC13)OCO2 (stereo unspecified),-0.791%,–
CC(=O)C1(O)CCC2C3CCC4=C(Cl)C(=O)CCC4(C)C3CCC21C (stereo unspecified),-1.71%,–
CC1([N+](=O)[O-])COP(=O)(Nc2ccc(F)cc2)OC1 (stereo unspecified),0.716%,–
CC[N+]1(CCOC(=O)C(O)(c2ccccc2)c2ccccc2)CCCCC1,-0.489%,–
CCC1(CC(C)c2ccccc2)C(=O)NC(=O)NC1=O (stereo unspecified),-24%,–
Cc1cc(-c2ccc(N)c(C)c2)ccc1N,1.97%,–
N#Cc1ccc(Cn2cc(C(=O)c3ccco3)c3ccccc32)cc1,–,inactive
CCNc1nc2[nH]c(=O)c3c(c2s1)OC(N)=C(C#N)C3c1cccs1 (stereo unspecified),-7.38%,–
CC(=O)OC1C([N+]2(C)CCCCC2)C[C@H]2C3CC[C@H]4C[C@H](OC(C)=O)C([N+]5(C)CCCCC5)CC4(C)C3CCC12C (stereo partly specified),-4.37%,–
O=c1c2ccccc2nc(/C=C/c2ccco2)n1-c1ccccc1O,–,23.1 µM (active)
COc1cc(-n2c(=S)[nH]c3ccc(C)cc3c2=O)c(Cl)cc1Cl,–,13 µM (active)
CC[C@]1(C(=O)OC)[C@H]2C(=O)N(Cc3ccccc3)C(=O)[C@H]2[C@H]2CN=C(SCc3ccc(C#N)cc3)N21,5.65%,–
